# Biological target: AgAbp1
# Assay: SPOT peptide array binding signal intensity (averaged, normalized) (arbitrary units (background-subtracted, floor 0; scale differs between SH3 domains)); higher = stronger binding of the SH3 domain to the peptide
# Procedure, shortened: (§1)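 Four yeast species supplied the SH3 domains, which were expressed as GST fusions in E. coli BL21(DE3) and purified on glutathione Sepharose. Incubation with cellulose membranes carrying synthetic 15-mer peptides, cysteines exchanged for serines, ran overnight at 4°C at 10 μg/ml in TBS-based blocking buffer. Binding signal is reported as normalized, background-subtracted spot intensity averaged over replicates, in arbitrary units not shared between domains.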
row,Binder,SPOT peptide array binding signal intensity
1,ATKSASPTLPTRRSR,938

# Biological target: AgBbc1
# Assay: as above
# Procedure, shortened: as §1
row,Binder,SPOT peptide array binding signal intensity
1,ATKSASPTLPTRRSR,899

# Biological target: AgBem1-D1
# Assay: as above
# Procedure, shortened: as §1
row,Binder,SPOT peptide array binding signal intensity
1,ATKSASPTLPTRRSR,133

# Biological target: AgBzz1-D1
# Assay: as above
# Procedure, shortened: as §1
row,Binder,SPOT peptide array binding signal intensity
1,ATKSASPTLPTRRSR,99.5

# Biological target: AgBzz1-D2
# Assay: as above
# Procedure, shortened: as §1
row,Binder,SPOT peptide array binding signal intensity
1,ATKSASPTLPTRRSR,45

# Biological target: AgCyk3
# Assay: as above
# Procedure, shortened: as §1
row,Binder,SPOT peptide array binding signal intensity
1,ATKSASPTLPTRRSR,2

# Biological target: AgFus1
# Assay: as above
# Procedure, shortened: as §1
row,Binder,SPOT peptide array binding signal intensity
1,ATKSASPTLPTRRSR,28

# Biological target: AgHof1
# Assay: as above
# Procedure, shortened: as §1
row,Binder,SPOT peptide array binding signal intensity
1,ATKSASPTLPTRRSR,180

# Biological target: AgHse1
# Assay: as above
# Procedure, shortened: as §1
row,Binder,SPOT peptide array binding signal intensity
1,ATKSASPTLPTRRSR,114

# Biological target: AgLsb1
# Assay: as above
# Procedure, shortened: as §1
row,Binder,SPOT peptide array binding signal intensity
1,ATKSASPTLPTRRSR,18.5

# Biological target: AgLsb4
# Assay: as above
# Procedure, shortened: as §1
row,Binder,SPOT peptide array binding signal intensity
1,ATKSASPTLPTRRSR,1800

# Biological target: AgMyo5
# Assay: as above
# Procedure, shortened: as §1
row,Binder,SPOT peptide array binding signal intensity
1,ATKSASPTLPTRRSR,5.5

# Biological target: AgNbp2
# Assay: as above
# Procedure, shortened: as §1
row,Binder,SPOT peptide array binding signal intensity
1,ATKSASPTLPTRRSR,39.5

# Biological target: AgRvs167
# Assay: as above
# Procedure, shortened: as §1
row,Binder,SPOT peptide array binding signal intensity
1,ATKSASPTLPTRRSR,192

# Biological target: AgSho1
# Assay: as above
# Procedure, shortened: as §1
row,Binder,SPOT peptide array binding signal intensity
1,ATKSASPTLPTRRSR,≤ 0

# Biological target: AgSla1-D1-D2
# Assay: as above
# Procedure, shortened: as §1
row,Binder,SPOT peptide array binding signal intensity
1,ATKSASPTLPTRRSR,74.5

# Biological target: AgSla1-D3
# Assay: as above
# Procedure, shortened: as §1
row,Binder,SPOT peptide array binding signal intensity
1,ATKSASPTLPTRRSR,11.8

# Biological target: CaAbp1-D1
# Assay: as above
# Procedure, shortened: as §1
row,Binder,SPOT peptide array binding signal intensity
1,ATKSASPTLPTRRSR,434

# Biological target: CaAbp1-D2
# Assay: as above
# Procedure, shortened: as §1
row,Binder,SPOT peptide array binding signal intensity
1,ATKSASPTLPTRRSR,1090

# Biological target: CaBbc1
# Assay: as above
# Procedure, shortened: as §1
row,Binder,SPOT peptide array binding signal intensity
1,ATKSASPTLPTRRSR,986

# Biological target: CaBem1-D1
# Assay: as above
# Procedure, shortened: as §1
row,Binder,SPOT peptide array binding signal intensity
1,ATKSASPTLPTRRSR,51

# Biological target: CaBzz1-D1
# Assay: as above
# Procedure, shortened: as §1
row,Binder,SPOT peptide array binding signal intensity
1,ATKSASPTLPTRRSR,223

# Biological target: CaBzz1-D2
# Assay: as above
# Procedure, shortened: as §1
row,Binder,SPOT peptide array binding signal intensity
1,ATKSASPTLPTRRSR,195

# Biological target: CaCyk3
# Assay: as above
# Procedure, shortened: as §1
row,Binder,SPOT peptide array binding signal intensity
1,ATKSASPTLPTRRSR,56

# Biological target: CaFus1
# Assay: as above
# Procedure, shortened: as §1
row,Binder,SPOT peptide array binding signal intensity
1,ATKSASPTLPTRRSR,35

# Biological target: CaHof1
# Assay: as above
# Procedure, shortened: as §1
row,Binder,SPOT peptide array binding signal intensity
1,ATKSASPTLPTRRSR,4

# Biological target: CaHse1
# Assay: as above
# Procedure, shortened: as §1
row,Binder,SPOT peptide array binding signal intensity
1,ATKSASPTLPTRRSR,8.75

# Biological target: CaLsb1
# Assay: as above
# Procedure, shortened: as §1
row,Binder,SPOT peptide array binding signal intensity
1,ATKSASPTLPTRRSR,0.75

# Biological target: CaLsb4
# Assay: as above
# Procedure, shortened: as §1
row,Binder,SPOT peptide array binding signal intensity
1,ATKSASPTLPTRRSR,6350

# Biological target: CaMyo5
# Assay: as above
# Procedure, shortened: as §1
row,Binder,SPOT peptide array binding signal intensity
1,ATKSASPTLPTRRSR,6

# Biological target: CaNbp2
# Assay: as above
# Procedure, shortened: as §1
row,Binder,SPOT peptide array binding signal intensity
1,ATKSASPTLPTRRSR,77

# Biological target: CaRvs167
# Assay: as above
# Procedure, shortened: as §1
row,Binder,SPOT peptide array binding signal intensity
1,ATKSASPTLPTRRSR,607

# Biological target: CaRvs167-3
# Assay: as above
# Procedure, shortened: as §1
row,Binder,SPOT peptide array binding signal intensity
1,ATKSASPTLPTRRSR,9.25

# Biological target: CaSho1
# Assay: as above
# Procedure, shortened: as §1
row,Binder,SPOT peptide array binding signal intensity
1,ATKSASPTLPTRRSR,23

# Biological target: CaSla1-D1-D2
# Assay: as above
# Procedure, shortened: as §1
row,Binder,SPOT peptide array binding signal intensity
1,ATKSASPTLPTRRSR,1430

# Biological target: CaSla1-D3
# Assay: as above
# Procedure, shortened: as §1
row,Binder,SPOT peptide array binding signal intensity
1,ATKSASPTLPTRRSR,1.75

# Biological target: ScAbp1
# Assay: as above
# Procedure, shortened: as §1
row,Binder,SPOT peptide array binding signal intensity
1,ATKSASPTLPTRRSR,192

# Biological target: ScBbc1
# Assay: as above
# Procedure, shortened: as §1
row,Binder,SPOT peptide array binding signal intensity
1,ATKSASPTLPTRRSR,405

# Biological target: ScBem1-D1
# Assay: as above
# Procedure, shortened: as §1
row,Binder,SPOT peptide array binding signal intensity
1,ATKSASPTLPTRRSR,30

# Biological target: ScBzz1-D1
# Assay: as above
# Procedure, shortened: as §1
row,Binder,SPOT peptide array binding signal intensity
1,ATKSASPTLPTRRSR,95

# Biological target: ScBzz1-D2
# Assay: as above
# Procedure, shortened: as §1
row,Binder,SPOT peptide array binding signal intensity
1,ATKSASPTLPTRRSR,52

# Biological target: ScCyk3
# Assay: as above
# Procedure, shortened: as §1
row,Binder,SPOT peptide array binding signal intensity
1,ATKSASPTLPTRRSR,32

# Biological target: ScFus1
# Assay: as above
# Procedure, shortened: as §1
row,Binder,SPOT peptide array binding signal intensity
1,ATKSASPTLPTRRSR,14

# Biological target: ScHof1
# Assay: as above
# Procedure, shortened: as §1
row,Binder,SPOT peptide array binding signal intensity
1,ATKSASPTLPTRRSR,3.5

# Biological target: ScHse1
# Assay: as above
# Procedure, shortened: as §1
row,Binder,SPOT peptide array binding signal intensity
1,ATKSASPTLPTRRSR,172

# Biological target: ScLsb1
# Assay: as above
# Procedure, shortened: as §1
row,Binder,SPOT peptide array binding signal intensity
1,ATKSASPTLPTRRSR,651

# Biological target: ScLsb2
# Assay: as above
# Procedure, shortened: as §1
row,Binder,SPOT peptide array binding signal intensity
1,ATKSASPTLPTRRSR,13.5

# Biological target: ScLsb3
# Assay: as above
# Procedure, shortened: as §1
row,Binder,SPOT peptide array binding signal intensity
1,ATKSASPTLPTRRSR,5480

# Biological target: ScLsb4
# Assay: as above
# Procedure, shortened: as §1
row,Binder,SPOT peptide array binding signal intensity
1,ATKSASPTLPTRRSR,2750

# Biological target: ScMyo3
# Assay: as above
# Procedure, shortened: as §1
row,Binder,SPOT peptide array binding signal intensity
1,ATKSASPTLPTRRSR,1.5

# Biological target: ScMyo5
# Assay: as above
# Procedure, shortened: as §1
row,Binder,SPOT peptide array binding signal intensity
1,ATKSASPTLPTRRSR,5

# Biological target: ScNbp2
# Assay: as above
# Procedure, shortened: as §1
row,Binder,SPOT peptide array binding signal intensity
1,ATKSASPTLPTRRSR,63.5

# Biological target: ScPex13
# Assay: as above
# Procedure, shortened: as §1
row,Binder,SPOT peptide array binding signal intensity
1,ATKSASPTLPTRRSR,511

# Biological target: ScRvs167
# Assay: as above
# Procedure, shortened: as §1
row,Binder,SPOT peptide array binding signal intensity
1,ATKSASPTLPTRRSR,1320

# Biological target: ScSho1
# Assay: as above
# Procedure, shortened: as §1
row,Binder,SPOT peptide array binding signal intensity
1,ATKSASPTLPTRRSR,65.5

# Biological target: ScSla1-D1-D2
# Assay: as above
# Procedure, shortened: as §1
row,Binder,SPOT peptide array binding signal intensity
1,ATKSASPTLPTRRSR,726

# Biological target: ScSla1-D3
# Assay: as above
# Procedure, shortened: as §1
row,Binder,SPOT peptide array binding signal intensity
1,ATKSASPTLPTRRSR,25.8

# Biological target: SpAbp1-D1
# Assay: as above
# Procedure, shortened: as §1
row,Binder,SPOT peptide array binding signal intensity
1,ATKSASPTLPTRRSR,356

# Biological target: SpBbc1
# Assay: as above
# Procedure, shortened: as §1
row,Binder,SPOT peptide array binding signal intensity
1,ATKSASPTLPTRRSR,27

# Biological target: SpBzz1-D1
# Assay: as above
# Procedure, shortened: as §1
row,Binder,SPOT peptide array binding signal intensity
1,ATKSASPTLPTRRSR,366

# Biological target: SpBzz1-D2
# Assay: as above
# Procedure, shortened: as §1
row,Binder,SPOT peptide array binding signal intensity
1,ATKSASPTLPTRRSR,1

# Biological target: SpCyk3
# Assay: as above
# Procedure, shortened: as §1
row,Binder,SPOT peptide array binding signal intensity
1,ATKSASPTLPTRRSR,3

# Biological target: SpHof1
# Assay: as above
# Procedure, shortened: as §1
row,Binder,SPOT peptide array binding signal intensity
1,ATKSASPTLPTRRSR,732

# Biological target: SpHof1-2
# Assay: as above
# Procedure, shortened: as §1
row,Binder,SPOT peptide array binding signal intensity
1,ATKSASPTLPTRRSR,83

# Biological target: SpHof1-3
# Assay: as above
# Procedure, shortened: as §1
row,Binder,SPOT peptide array binding signal intensity
1,ATKSASPTLPTRRSR,110

# Biological target: SpHse1
# Assay: as above
# Procedure, shortened: as §1
row,Binder,SPOT peptide array binding signal intensity
1,ATKSASPTLPTRRSR,77

# Biological target: SpLsb1
# Assay: as above
# Procedure, shortened: as §1
row,Binder,SPOT peptide array binding signal intensity
1,ATKSASPTLPTRRSR,90

# Biological target: SpLsb4
# Assay: as above
# Procedure, shortened: as §1
row,Binder,SPOT peptide array binding signal intensity
1,ATKSASPTLPTRRSR,7440

# Biological target: SpMyo1
# Assay: as above
# Procedure, shortened: as §1
row,Binder,SPOT peptide array binding signal intensity
1,ATKSASPTLPTRRSR,46.8

# Biological target: SpNbp2
# Assay: as above
# Procedure, shortened: as §1
row,Binder,SPOT peptide array binding signal intensity
1,ATKSASPTLPTRRSR,21.5

# Biological target: SpPex13
# Assay: as above
# Procedure, shortened: as §1
row,Binder,SPOT peptide array binding signal intensity
1,ATKSASPTLPTRRSR,17

# Biological target: SpRvs167
# Assay: as above
# Procedure, shortened: as §1
row,Binder,SPOT peptide array binding signal intensity
1,ATKSASPTLPTRRSR,2470

# Biological target: SpSla1-D1-D2
# Assay: as above
# Procedure, shortened: as §1
row,Binder,SPOT peptide array binding signal intensity
1,ATKSASPTLPTRRSR,334

# Biological target: SpSla1-D3
# Assay: as above
# Procedure, shortened: as §1
row,Binder,SPOT peptide array binding signal intensity
1,ATKSASPTLPTRRSR,≤ 0

# — the supplement of paper PMC4466140
